PDI turbidity = blocks human protein disulfide isomerase activity; inhibition, % at 10 µM; P07237; actives 0.052% (n = 350,000); PDI insulin aggregation turbidity, A650, 90 min;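 active = mean inhibition across replicates of 30% or more, whatever share of single replicates reach that level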
ARNT TACC3 PPI = ARNT/TACC3 interaction disruption; AlphaScreen His-ARNT PAS-B/GST-TACC3 binding, luminescence; TACC3 fragment carries E629A point mutation; Q9Y6A5; inhibition, % at 9.99 µM; actives 0.66% (n = 390,000);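 active = mean inhibition of replicates at least 50% and at least half of replicates each reaching 50%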;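 also: 0% = complete ARNT plus TACC3 wells and 100% = ARNT alone without TACC3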
ERp5 inh = inhibitors of human ERp5 | Q15084 | ERp5 insulin aggregation, absorbance 650 nm, 90 min | inhibition, % at 9.99 µM | actives 0.05% (n = 350,000) | AID 651711;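 active = mean replicate inhibition above about 25%, with every replicate also reaching it, limit read from the data, passing the limit was not always enough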
Target sequence (Q15084 whole entry, looked up): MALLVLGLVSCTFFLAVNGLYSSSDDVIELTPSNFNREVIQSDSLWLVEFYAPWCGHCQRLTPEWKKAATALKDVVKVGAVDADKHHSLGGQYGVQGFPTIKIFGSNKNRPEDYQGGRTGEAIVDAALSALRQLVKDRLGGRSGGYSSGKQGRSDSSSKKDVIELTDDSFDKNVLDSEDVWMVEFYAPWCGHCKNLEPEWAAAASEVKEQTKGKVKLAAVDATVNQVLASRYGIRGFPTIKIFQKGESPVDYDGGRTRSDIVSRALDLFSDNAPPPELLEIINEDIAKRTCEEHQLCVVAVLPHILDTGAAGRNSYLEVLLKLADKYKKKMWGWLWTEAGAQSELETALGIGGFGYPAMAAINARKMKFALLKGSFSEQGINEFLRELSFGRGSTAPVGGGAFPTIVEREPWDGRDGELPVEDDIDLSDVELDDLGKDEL
PglD inh = inhibitors of Campylobacter jejuni PglD acetyltransferase. inhibition, % at 12.5 µM. purified PglD enzyme, DTNB colorimetric CoA detection. actives 0.098% (n = 360,000); in the data active = inhibition above about 16%, passing the limit was not always enough
ALR inh = blocks human ALR sulfhydryl oxidase activity | P55789 | purified ALR, DTT oxidation, H2O2 HRP-luminol luminescence | inhibition, % (concentration not given with the values) | actives 3.8% (n = 290,000) | AID 485317;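 active = mean replicate inhibition above about 79%, with every replicate also reaching it, limit read from the data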
Target sequence (P55789 whole entry, looked up): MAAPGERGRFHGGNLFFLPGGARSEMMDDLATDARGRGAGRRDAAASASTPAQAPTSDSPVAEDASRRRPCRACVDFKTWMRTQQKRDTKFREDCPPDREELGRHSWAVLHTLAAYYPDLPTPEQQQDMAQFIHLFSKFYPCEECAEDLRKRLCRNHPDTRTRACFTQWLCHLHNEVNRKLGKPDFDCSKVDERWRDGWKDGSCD
NRP1-CendR mod = alters CendR peptide binding to human NRP-1; O14786; FAM-RPARPAR peptide binding to NRP-1, fluorescence polarization; inhibition, % at 25 µM; actives 0.85% (n = 360,000); AID 602438;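 active = inhibition or corrected inhibition above about 18%, plus a signal ratio from 0.5 to 1.5, limit read from the data, passing the limit was not always enough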
Starred values were filed as active, the others as inactive; . = not tested or not shown. The entries come from a sample that favours hits as a whole.

SMILES | PDI turbidity | ARNT TACC3 PPI | ERp5 inh | PglD inh | ALR inh | NRP1-CendR mod
COc1cc(/C=C2\Oc3cc(O)ccc3C2=O)ccc1O | . | -1 | -5 | -19 | 97* | -135
NC(=O)c1sc(=S)n(-c2ccc(Br)cc2)c1N | 2 | -12 | -2 | 7 | 95* | -6
COc1ccc(-n2nc(C)cc2Nc2ccccc2C(=O)O)cc1 | -3 | 25 | 1 | . | 99* | -2
CO[C@H]1CN(C)C(=O)c2cc(NS(=O)(=O)c3ccccc3F)ccc2OC[C@H](C)NC[C@H]1C | . | -4 | -17 | 0 | . | .
C[C@H](CO)N1C[C@H](C)[C@@H](CN(C)C(=O)Nc2ccc(F)cc2)Oc2ccc(NC(=O)CCC(F)(F)F)cc2CC1=O | . | -2 | 2 | -5 | . | .
Fc1ccc(-c2cc(C(F)(F)F)nc(NCc3cccs3)n2)cc1 | -1 | . | . | -1 | -5 | 30*
CC1(OC(=O)CCc2ccccc2)C(=O)C=C2C=C(c3ccc(C#N)cc3)N(CC3CC3)C=C2C1=O (stereo unspecified) | -2 | 0 | 4 | -2 | -9 | 18
COc1ccc(CN(C)C[C@@H]2Oc3ccc(NS(=O)(=O)c4ccc(F)cc4)cc3CC(=O)N([C@@H](C)CO)C[C@H]2C)cc1 | . | 0 | -2 | 0 | . | .
CC1(C)Cc2ccccc2C2=NNC(=O)C2=N1 | -2 | 61* | 4 | 4 | 99* | 16
C[C@H]1CN([C@@H](C)CO)C(=O)c2cc(NC(=O)Cc3cn(C)c4ccccc34)ccc2O[C@H]1CN(C)S(=O)(=O)c1ccc(F)cc1 | . | . | 7 | 1 | . | .
O=[N+]([O-])c1ccc(O)c(NC(=S)Nc2ccccc2)c1 | -7 | 4 | . | 1 | 98* | 15
Cc1ccc(CSc2nc3c(c(SCC(=O)O)n2)CCCC3)cc1 | 1 | -10 | . | -4 | 97* | -17
C[C@@]12C(=O)N(CC3CC3)CC(=O)N1[C@H](/C=C/c1ccccc1)[C@@H]1C(=O)N(c3ccccc3)C(=O)[C@@H]12 | 1 | 10 | 7 | 1 | . | 28*
COc1ccc(-c2nn(CCC(=O)O)cc2CCC(=O)O)cc1 | -5 | -9 | . | -4 | -4 | 11
O=C(C[C@H]1C=C[C@H](NC(=O)c2ccccn2)[C@H](CO)O1)NCc1cccc(F)c1 | . | 2 | 2 | -3 | . | .
O=C(CN1C2=NCCN2c2ccccc21)c1ccco1 | -2 | -1 | . | -3 | 7 | 32*
Oc1ccc(C(=S)N2CCCC2)cc1 | -4 | 7 | 4 | 9 | 9 | 2
C[C@H](CO)N1C[C@H](C)[C@H](CN(C)C(=O)Cc2cccnc2)Oc2ncc(-c3cncnc3)cc2C1=O | . | -6 | -7 | 6 | . | .
COc1cccc(N2C(=O)CC(Sc3nc(C)cc(C)n3)C2=O)c1 (stereo unspecified) | 10 | 2 | -2 | -7 | -1 | -4
CC=Cc1ccc2n(c1=O)C[C@@H]1[C@@H](CO)[C@H](C(=O)NC3Cc4ccccc4C3)N(CC3CC3)[C@H]21 (mixture of isomers) | . | 0 | 0 | 1 | . | .
CN(C(=O)CSc1nc2ccccc2s1)c1c(N)n(Cc2ccccc2)c(=O)[nH]c1=O | -7 | 6 | 2 | . | 99* | 3
CCCCc1ccc(NC(=O)CSCc2cc(=O)[nH][nH]2)cc1 | 0 | -7 | . | 0 | 79* | 5
CO[C@@H]1CN(C)C(=O)c2cc(NS(=O)(=O)CC(F)(F)F)ccc2OC[C@@H](C)N(Cc2nccs2)C[C@@H]1C | . | 0 | -1 | -3 | . | .
Cc1ccc(C(=O)N/C(=C\c2ccco2)C(=O)NCCCn2ccnc2)cc1C | -1 | 77* | 2 | -2 | 11 | -9
COc1ccc(CCNC(=O)CSc2nc(O)c(CC(C)C)c(=O)[nH]2)cc1OC | -6 | 2 | . | -2 | 98* | -6
SMILES | PDI turbidity | ARNT TACC3 PPI | ERp5 inh | PglD inh | ALR inh | NRP1-CendR mod
Cc1ccccc1S(=O)(=O)N1CCCCN2[C@H](CO)[C@@H](c3ccc(-c4cccc(F)c4)cc3)[C@@H]2C1 | . | -3 | -3 | -3 | . | .
O=C(C1CC1)N1CCN=C1SCc1cccc(F)c1 | . | . | 12 | 1 | 99* | -10
COc1ccc(N2CCN(CC(O)c3c[nH]c4ccc(OC)cc34)CC2C)cc1 (stereo unspecified) | -7 | 5 | . | 2 | 100* | 10
C[C@@H](NC(=O)C[C@H]1CC[C@H]2[C@@H](COC[C@@H](O)CN2Cc2cc(F)ccc2F)O1)c1ccccc1 | . | 6 | -2 | 3 | . | .
CO[C@@H]1CN(C)C(=O)c2cc(NC(C)=O)ccc2OC[C@H](C)N(Cc2ccccn2)C[C@@H]1C | . | -1 | -3 | -4 | . | .
O=C(c1ccccc1)N1C[C@H]2[C@@H](c3ccccc31)[C@H](CO)N2C(=O)Nc1ccccc1Cl | . | -4 | -1 | -3 | . | .
Cc1nc2sc(C(c3ccco3)N3CCN(c4ccccc4F)CC3)c(O)n2n1 (stereo unspecified) | -2 | -7 | . | -2 | 2 | -1
O=C(C[C@H]1CC[C@@H]2[C@H](COC[C@@H](O)CN2Cc2cc(F)cc(F)c2)O1)NC1CCCC1 | . | -2 | -4 | 9 | . | .
CNC(=S)NN(c1ccccc1)c1ccccc1 | -2 | -6 | 4 | . | 95* | 44*
COCC(=O)N(C)C[C@H]1Oc2ncc(C#Cc3ccc(OC)cc3)cc2C(=O)N([C@H](C)CO)C[C@@H]1C | . | -11 | -1 | -2 | . | .
NC(=O)C1CCCN(C(=O)CCCNC(=O)c2ccc(Cl)cc2)C1 (stereo unspecified) | 5 | . | 0 | -9 | . | 28*
CC(=O)C1=C(O)C(=O)N(c2ccc(O)cc2)C1c1ccc(Cl)cc1 (stereo unspecified) | -6 | -1 | 5 | 4 | 81* | 8
Cc1cc(N=Nc2ccc(Cl)cc2)cc(CN2CCCC2)c1O | 15 | 25 | 5 | -4 | 99* | -9
CCOC(=O)CSc1n[nH]c(NC(=O)c2cccc(C)c2)n1 | 0 | -3 | . | -5 | 97* | -10
OCCCNC(=S)Nc1ccc2nc(-c3ccccn3)c(-c3ccccn3)nc2c1 | 7 | 60* | . | -1 | -12 | 12
CCn1c(=O)cc(OCC(=O)O)c2ccccc21 | 7 | -5 | . | 1 | -2 | 7
O=C(CCN1CCCCC1)c1ccccc1 | 12 | -5 | 6 | -4 | 47 | 2
N=C(N)c1ccc(O)cc1 | -6 | . | -5 | 7 | -24 | 6
CC(=O)N1CCC(O)(c2ccc3c(c2)OCO3)CC1 | 6 | -1 | -3 | -2 | -33 | 22*
C/C(=C1/SC(=S)N(CCC(=O)O)C1=O)c1ccc(O)cc1 | 25 | 1 | . | -3 | 98* | -1
Cc1cc(C(=O)Nc2nc(-c3ccccn3)cs2)ccc1[N+](=O)[O-] | -2 | 30 | 7 | . | -11 | 2
CCOP(=O)(OCC)C(Nc1cccc([N+](=O)[O-])c1)c1ccc(OC)cc1 (stereo unspecified) | 24 | . | 8 | -6 | -2 | 1
O=S(=O)(c1ccc(F)cc1)N1CCCCN2[C@H](CO)[C@H](c3ccc(-c4ccccc4)cc3)[C@H]2C1 | . | 14 | 2 | -3 | . | .
Cc1ccccc1NC(=O)CCC(=O)N/N=C/c1cc([N+](=O)[O-])ccc1O | -1 | 22 | . | -1 | 4 | -13

Compound activity deposited in PubChem BioAssay by several laboratories.
